This note sets out measurements from PubChem BioAssay (Tox21).

The structures appear in SMILES notation. Records with an inconclusive call do not appear. The source made the active and inactive calls. Calls follow the shape of the dose curve; as a rule, active = well fitted curve in the direction sought with a large enough effect in the repeat runs; inconclusive = weak or mixed curves; inactive = no such curve, though single readings can be large; an effect the other way counts as inactive or inconclusive.
% is scaled to controls: 0 for no effect and ±100 for the full control effect; potency is read from the fitted curve at half-maximal effect.

One assay in a line: qHTS assay for identifying genotoxic compounds that show differential cytotoxicity against isogenic chicken DT40 cell lines with known DNA damage response pathways - wild type cell line (AID 743012). Also: nearly all actives have a fitted effect of over 60% in size. Particulars: DT40 wild type chicken cells viability, CellTiter-Glo, 40 h; series mostly up to 68.4 µM; activity change, negative = cytotoxicity: at the top concentration. The essentials: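 Wild-type DT40 cells (300/well) exposed to compounds for 40 hours at 37 C/5% CO2. Viability read by CellTiter-Glo luminescence after 30 min at room temperature.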
Take `FC(F)(F)c1ccccc1`: the “activity change, negative = cytotoxicity” value was 5.77% (inactive).
With `Cc1ccc([N+](=O)[O-])cc1Cl`, the “activity change, negative = cytotoxicity” value was 2.1% [at 95 µM] (inactive).
The same measure, in the same setting: in the case of `COc1cc(C)ccc1C(C)C` it was -5.82% (inactive); in that of `CCCCC(CC)COC(=O)COc1cc(Cl)c(Cl)cc1Cl` (stereo unspecified), 21.9% (inactive); in that of `CCOc1ccc(NC(N)=O)cc1`, 12.8% (inactive).
Turning to `C=Cc1ccccc1`, the Potency result was “inactive”.
`CC/C=C\CCOC(=O)CCCCC`: the “activity change, negative = cytotoxicity” value was 6.65% (inactive).
In the case of `CC1CN(c2ccccc2)NC1=O` (stereo unspecified), the “activity change, negative = cytotoxicity” value is -16.3% (inactive).
The same measure, in the same setting: in the case of `Cc1c(C(=O)NCCO)[n+](=O)c2ccccc2n1[O-]` it was 15.5% (inactive).
The same measure, in the same setting: to `Cc1cc(S(=O)(=O)O)c(N)cc1Cl` belongs -0.687% [at 95 µM] (inactive).
For the compound `NC1=NCC2c3ccccc3Cc3ccccc3N12` (stereo unspecified), the Potency is 21.1 µM (active).
In the case of `CCc1nnc(NS(=O)(=O)c2ccc(N)cc2)s1`, the “activity change, negative = cytotoxicity” value was 3.43% (inactive).
Still for that read-out and setting: in the case of `O=C(O[C@@H](C(=O)O)[C@@H](OC(=O)c1ccccc1)C(=O)O)c1ccccc1` it was 4.02% [at 95 µM] (inactive).
Consider `CCCCC(=O)O[C@]1(C(=O)CO)[C@H](C)C[C@H]2[C@@H]3CCC4=CC(=O)C=C[C@]4(C)[C@@]3(F)[C@@H](O)C[C@@]21C`, for which the Potency was 26.6 µM (active).
On to `C[C@@H]1CN(c2c(F)c(N)c3c(=O)c(C(=O)O)cn(C4CC4)c3c2F)C[C@H](C)N1`, for which the “activity change, negative = cytotoxicity” value was -17.9% (inactive).
The same measure, in the same setting: in the case of `NNS(=O)(=O)c1ccc(Oc2ccc(S(=O)(=O)NN)cc2)cc1` it was -24.5% (inactive).
With `CCN(CC)C(=O)N(CC)CC`, the “activity change, negative = cytotoxicity” value is -23.1% (inactive).
Same read-out and setting: in the case of `Cc1ccsc1C(=CCCN1CCC[C@@H](C(=O)O)C1)c1sccc1C` it was -20.2% (inactive).
As to `CN1CCN(c2c(F)cc3c(=O)c(C(=O)O)cn4c3c2SCC4)CC1`, the Potency is 10.6 µM (active).
For the compound `CC(C)(C)C1CCCCC1=O` (stereo unspecified), the “activity change, negative = cytotoxicity” value was 26.1% (inactive).
Still for that read-out and setting: to `CC1(C)C(=O)N(Cl)C(=O)N1Br` belongs -19.4% (inactive).
The same measure, in the same setting: to `Cc1c(N)cccc1N` belongs -25.4% [at 95 µM] (inactive).
Take `CC(=O)Nc1ccc(C)c(Cl)c1`: the “activity change, negative = cytotoxicity” value is 24.4% (inactive).
Still for that read-out and setting: to `CC(C)C(=O)OCC(C)(C)C(O)C(C)C` (stereo unspecified) belongs 0.648% [at 95 µM] (inactive); to `OCCN1CCN(CCO)CC1`, 11.1% [at 95 µM] (inactive).
Still for that read-out and setting: to `Cc1nnc(SCC2=C(C(=O)O)N3C(=O)[C@@H](NC(=O)Cn4cnnn4)[C@H]3SC2)s1` belongs -0.0178% (inactive).
Regarding `CS(=O)(=O)c1ccc([C@@H](O)[C@@H](CF)NC(=O)C(Cl)Cl)cc1`, the Potency is 4.03 µM (active).
Consider `CCCCC1CCC(=O)O1` (stereo unspecified), for which the “activity change, negative = cytotoxicity” value was 4.5% (inactive).
Still for that read-out and setting: to `NC/C=C/C(=O)O` belongs 5.48% (inactive).

A further assay is described as follows: qHTS assay for identifying genotoxic compounds that show differential cytotoxicity against isogenic chicken DT40 cell lines with known DNA damage response pathways - Rev3 mutant cell line (AID 743014). Also: nearly all actives have a fitted effect of over 55% in size. Particulars: chicken DT40 Rev3-/- viability, CellTiter-Glo, 40 h; series mostly up to 68.4 µM; activity, negative = cytotoxicity: at the top concentration. Background: In qHTS, concentration-response curves come from the screen itself.
For the compound `FC(F)(F)c1ccccc1`, the “activity, negative = cytotoxicity” value is 2% (inactive).
The same measure, in the same setting: in the case of `Cc1ccc([N+](=O)[O-])cc1Cl` it was 8.41% [at 95 µM] (inactive); in that of `NC(=O)Cc1cccc(C(=O)c2ccccc2)c1N`, -13.3% (inactive); in that of `CN(C)CC[C@@H](c1ccc(Cl)cc1)c1ccccn1`, -2.97% (inactive).
Same read-out and setting: to `COc1cc(C)ccc1C(C)C` belongs -2.38% (inactive); to `CCCCC(CC)COC(=O)COc1cc(Cl)c(Cl)cc1Cl` (stereo unspecified), -7.89% (inactive); to `CCOc1ccc(NC(N)=O)cc1`, -0.0382% (inactive).
On the same count and under the same terms, to `C=C(C)C(=O)OCCOP(=O)(O)O` belongs 7.15% [at 95 µM] (inactive).
Take `C=Cc1ccccc1`: the Potency result is “inactive”.
On to `CC/C=C\CCOC(=O)CCCCC`, for which the “activity, negative = cytotoxicity” value is 0.177% (inactive).
On the same count and under the same terms, in the case of `CC1CN(c2ccccc2)NC1=O` (stereo unspecified) it was -4.28% (inactive).
Same read-out and setting: in the case of `Cc1cc(S(=O)(=O)O)c(N)cc1Cl` it was 8.15% [at 95 µM] (inactive).
With `NC1=NCC2c3ccccc3Cc3ccccc3N12` (stereo unspecified), the Potency was 26.6 µM (active).
Regarding `CCc1nnc(NS(=O)(=O)c2ccc(N)cc2)s1`, the “activity, negative = cytotoxicity” value was 2.6% (inactive).
Same read-out and setting: to `O=C(O[C@@H](C(=O)O)[C@@H](OC(=O)c1ccccc1)C(=O)O)c1ccccc1` belongs 12.4% [at 95 µM] (inactive); to `C[C@@H]1CN(c2c(F)c(N)c3c(=O)c(C(=O)O)cn(C4CC4)c3c2F)C[C@H](C)N1`, -5.01% (inactive).
Consider `NNS(=O)(=O)c1ccc(Oc2ccc(S(=O)(=O)NN)cc2)cc1`, for which the Potency is 27.3 µM (active).
As for `Cc1ccsc1C(=CCCN1CCC[C@@H](C(=O)O)C1)c1sccc1C`, the “activity, negative = cytotoxicity” value was -5.04% (inactive).
As to `CN1CCN(c2c(F)cc3c(=O)c(C(=O)O)cn4c3c2SCC4)CC1`, the Potency is 18.8 µM (active).
Turning to `CC(C)(C)C1CCCCC1=O` (stereo unspecified), the “activity, negative = cytotoxicity” value is -1.7% (inactive).
Same read-out and setting: to `CC1(C)C(=O)N(Cl)C(=O)N1Br` belongs -12% (inactive).
In the case of `CC(=O)Nc1ccc(C)c(Cl)c1`, the “activity, negative = cytotoxicity” value is -28.4% (inactive).
On the same count and under the same terms, in the case of `CN(C)CCOc1ccccc1Cc1ccccc1` it was -0.903% (inactive).
Same read-out and setting: to `CC(C)C(=O)OCC(C)(C)C(O)C(C)C` (stereo unspecified) belongs 0.901% [at 95 µM] (inactive); to `OCCN1CCN(CCO)CC1`, 3.08% [at 95 µM] (inactive); to `Cc1nnc(SCC2=C(C(=O)O)N3C(=O)[C@@H](NC(=O)Cn4cnnn4)[C@H]3SC2)s1`, -0.478% (inactive).
For the compound `CS(=O)(=O)c1ccc([C@@H](O)[C@@H](CF)NC(=O)C(Cl)Cl)cc1`, the Potency is 6.39 µM (active).
Regarding `CCCCC1CCC(=O)O1` (stereo unspecified), the “activity, negative = cytotoxicity” value is -0.813% (inactive).
Same read-out and setting: to `NC/C=C/C(=O)O` belongs 15.7% (inactive).

The next assay can be described thus: qHTS assay for identifying genotoxic compounds that show differential cytotoxicity against isogenic chicken DT40 cell lines with known DNA damage response pathways - Rad54/Ku70 mutant cell line (AID 743015). Also: nearly all actives have a fitted effect of over 60% in size. Particulars: DT40 Rad54/Ku70 mutant viability, CellTiter-Glo, 40 h; series mostly up to 66.8 µM; activity change, negative = cytotoxicity: at the top concentration.
Consider `FC(F)(F)c1ccccc1`, for which the “activity change, negative = cytotoxicity” value was 1.79% (inactive).
For the compound `Cc1ccc([N+](=O)[O-])cc1Cl`, the “activity change, negative = cytotoxicity” value was 10.4% [at 95.1 µM] (inactive).
Still for that read-out and setting: in the case of `NC(=O)Cc1cccc(C(=O)c2ccccc2)c1N` it was -14.9% (inactive).
The same measure, in the same setting: to `CN(C)CC[C@@H](c1ccc(Cl)cc1)c1ccccn1` belongs -15.8% (inactive); to `CCCCC(CC)COC(=O)COc1cc(Cl)c(Cl)cc1Cl` (stereo unspecified), -16.6% (inactive); to `CCOc1ccc(NC(N)=O)cc1`, 2.81% (inactive).
`C=C(C)C(=O)OCCOP(=O)(O)O`: the “activity change, negative = cytotoxicity” value is -8.11% [at 95.1 µM] (inactive).
Regarding `C=Cc1ccccc1`, the Potency result is “inactive”.
Take `CC/C=C\CCOC(=O)CCCCC`: the “activity change, negative = cytotoxicity” value was 3.66% (inactive).
Still for that read-out and setting: in the case of `CC1CN(c2ccccc2)NC1=O` (stereo unspecified) it was 0.91% (inactive).
Same read-out and setting: in the case of `Cc1cc(S(=O)(=O)O)c(N)cc1Cl` it was 3.84% [at 95.1 µM] (inactive); in that of `CCc1nnc(NS(=O)(=O)c2ccc(N)cc2)s1`, 0.0543% (inactive); in that of `O=C(O[C@@H](C(=O)O)[C@@H](OC(=O)c1ccccc1)C(=O)O)c1ccccc1`, 1.2% [at 95.1 µM] (inactive).
For the compound `C[C@@H]1CN(c2c(F)c(N)c3c(=O)c(C(=O)O)cn(C4CC4)c3c2F)C[C@H](C)N1`, the “activity change, negative = cytotoxicity” value is -18.4% (inactive).
On the same count and under the same terms, in the case of `NNS(=O)(=O)c1ccc(Oc2ccc(S(=O)(=O)NN)cc2)cc1` it was -27.4% (inactive); in that of `CCN(CC)C(=O)N(CC)CC`, -2.66% (inactive).
On the same count and under the same terms, to `Cc1ccsc1C(=CCCN1CCC[C@@H](C(=O)O)C1)c1sccc1C` belongs -0.516% (inactive).
Regarding `CN1CCN(c2c(F)cc3c(=O)c(C(=O)O)cn4c3c2SCC4)CC1`, the Potency was 21.1 µM (active).
On to `CC(C)(C)C1CCCCC1=O` (stereo unspecified), for which the “activity change, negative = cytotoxicity” value was -1.73% (inactive).
On the same count and under the same terms, to `CC1(C)C(=O)N(Cl)C(=O)N1Br` belongs -29.9% (inactive).
As for `Cc1c(N)cccc1N`, the Potency is 14 µM (active).
`CC(=O)Nc1ccc(C)c(Cl)c1`: the “activity change, negative = cytotoxicity” value is -3.17% (inactive).
Still for that read-out and setting: in the case of `CC(C)C(=O)OCC(C)(C)C(O)C(C)C` (stereo unspecified) it was 6.11% [at 95.1 µM] (inactive); in that of `OCCN1CCN(CCO)CC1`, -1.98% [at 95.1 µM] (inactive).
Regarding `Cc1nnc(SCC2=C(C(=O)O)N3C(=O)[C@@H](NC(=O)Cn4cnnn4)[C@H]3SC2)s1`, the “activity change, negative = cytotoxicity” value is -0.425% (inactive).
`CS(=O)(=O)c1ccc([C@@H](O)[C@@H](CF)NC(=O)C(Cl)Cl)cc1`: the Potency is 7.17 µM (active).
On to `CCCCC1CCC(=O)O1` (stereo unspecified), for which the “activity change, negative = cytotoxicity” value is 9.62% (inactive).
On the same count and under the same terms, in the case of `NC/C=C/C(=O)O` it was 6.88% (inactive).
